Six1-Eya2 inh – Six1/Eya2 interaction inhibition; Q15475+O00167; 0.56% of 360,000 active; AlphaScreen GST-Six1/His-Eya2 binding, biochemical; stronger effect = lower value; activity change, % (test concentration not listed); AID 651725; in the data active = activity change below about -65%; inconclusive = mostly about -30% to -63%
Target sequence (O00167 whole entry, looked up): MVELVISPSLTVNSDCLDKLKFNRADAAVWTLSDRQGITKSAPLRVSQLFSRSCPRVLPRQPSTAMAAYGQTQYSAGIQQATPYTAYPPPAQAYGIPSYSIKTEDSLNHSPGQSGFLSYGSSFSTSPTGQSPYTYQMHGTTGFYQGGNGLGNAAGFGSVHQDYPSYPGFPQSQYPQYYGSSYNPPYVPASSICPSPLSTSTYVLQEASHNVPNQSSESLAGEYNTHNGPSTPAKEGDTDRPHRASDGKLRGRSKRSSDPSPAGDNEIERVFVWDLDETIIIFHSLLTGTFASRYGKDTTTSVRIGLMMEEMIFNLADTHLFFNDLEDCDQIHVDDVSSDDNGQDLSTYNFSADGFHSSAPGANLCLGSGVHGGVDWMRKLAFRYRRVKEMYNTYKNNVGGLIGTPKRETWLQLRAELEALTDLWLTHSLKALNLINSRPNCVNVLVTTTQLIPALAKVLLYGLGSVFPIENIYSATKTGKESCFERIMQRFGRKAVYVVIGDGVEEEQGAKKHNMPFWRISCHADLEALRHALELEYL
Target sequence (Q15475 whole entry, looked up): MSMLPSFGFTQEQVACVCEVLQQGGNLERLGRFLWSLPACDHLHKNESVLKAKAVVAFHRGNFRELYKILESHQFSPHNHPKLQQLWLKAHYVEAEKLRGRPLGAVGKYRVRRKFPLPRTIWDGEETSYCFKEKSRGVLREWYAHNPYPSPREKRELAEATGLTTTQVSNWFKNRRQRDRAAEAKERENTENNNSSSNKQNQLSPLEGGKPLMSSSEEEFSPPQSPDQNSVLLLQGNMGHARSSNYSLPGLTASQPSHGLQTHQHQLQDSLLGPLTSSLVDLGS
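Compounds are tested against tagged Six1 and Eya2 proteins bridged by glutathione donor and nickel acceptor beads; after a one-hour incubation at 37 °C without light, AlphaScreen emission is recorded.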
CtBP-E1A inh – blocks the CtBP interaction with E1A | 0.49% of 340,000 active | activity change, % (test concentration not listed) | AlphaScreen GST-E1A/His-CtBP binding, 1536-well; stronger effect = lower value; in the data active = activity change below about -65%; inconclusive = mostly about -30% to -63%
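Protein mix (5X: 125 nM each GST-E1A, His-CtBP) was incubated with pinned compound 2 h at 37 deg C in dark, in 50 mM Tris pH 8.0 buffer with 300 mM NaCl. Glutathione donor and nickel acceptor beads followed; AlphaScreen signal read after 1 h.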
TDP1 cell CPT – DT40-hTDP1 cell growth loss with CPT | chicken DT40 Tdp1-/-;hTDP1 cells + 20 nM CPT, ATP luminescence, 48 h | Potency, µM (titrated, usually from 46.2 µM), actives largely listed as inhibitors | 12% of 420,000 active; also: nearly all actives have a fitted effect of over 55% in size
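Cell growth measured by CellTiter-Glo luminescence after a minimum 48 h, 37 C compound exposure with 20 nM CPT in Tdp1-knockout DT40 cells stably expressing hTDP1, seeded 400/well; qHTS titration format.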
DT40 TDP1 no CPT – qHTS for Inhibitors of human tyrosyl-DNA phosphodiesterase 1 (TDP1): qHTS in cells in absence of CPT; DT40 Tdp1-/- hTDP1 cells, no CPT, ATP luminescence, 48 h; Potency, µM (series often up to 46.2 µM), hits mostly inhibitors; 15% of 420,000 active; AID 686978, 2013; also: nearly all actives have a fitted effect of over 55% in size
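Chicken DT40 Tdp1-/- cells stably complemented with human TDP1 were seeded at 400 cells/well with DMSO in place of 20 nM camptothecin. After compound pinning, cells grew at least 48 hr at 37 °C; viability read by CellTiter-Glo luminescence.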
TDP1 block – blocks human tyrosyl-DNA phosphodiesterase 1; 0.28% of 350,000 active; Q9NUW8; AID 485290; Potency, µM (top dose mostly 130 µM), actives largely listed as inhibitors; recombinant TDP1, AlphaScreen DNA substrate cleavage; also: nearly all actives have a fitted effect of over 40% in size
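Enzyme-compound mixtures sat 15 min at room temperature, followed by a 5 min reaction with 15 nM final substrate and 10 min with AlphaScreen beads. Recombinant human Tdp1 was used at 1 nM final.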
IL-1B inflam inh – inflammasome signaling inhibition, IL-1 beta readout; THP-1 LPS/ATP IL-1B secretion, AlphaLISA, 16 h; stronger effect = lower value; activity change, % at 57.5 µM; 4.7% of 360,000 active; in the data active = activity change below about -50%; inconclusive = mostly about -30% to -49%
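Secreted IL-1B measured by AlphaLISA bead assay after 16 h compound exposure of THP-1 cells; compounds (final up to 57.5 uM) added 1 h before LPS (250 ng/mL) and ATP (1.25 mM) stimulation; lower signal means less secretion.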
Of the large screens only hits and unclear results are named; the others gave an inactive call. Most compounds without a hit are left out; they make up all but 18% or so of the library. Unless noted, calls follow the shape of the dose curve; as a rule, active = well fitted curve in the direction sought with a large enough effect; inconclusive = small, poorly fitted or top-dose-only effect, or another doubt; inactive = no such curve, though single readings can be large; an effect the other way counts as inactive or inconclusive.

CCOC(=O)C(C)n1cnc2c(cnn2-c2ccc(Cl)cc2)c1=O (stereo not given)	TDP1 cell CPT inconclusive, DT40 TDP1 no CPT 16µM
CC1CCc2nc(NC(=O)Nc3ccc4c(c3)OCO4)sc2C1 (stereo not given)	TDP1 cell CPT inconclusive, DT40 TDP1 no CPT inconclusive, IL-1B inflam inh -75
COc1ccc(-c2cc(NC(C)=O)c3ncc(-c4ccc(OC)c(OC)c4)n3c2)c(OC)c1	Six1-Eya2 inh inconclusive, TDP1 cell CPT 23.1µM, DT40 TDP1 no CPT 20.6µM, IL-1B inflam inh -59.1 (no result: TDP1 block)
COc1cccc2nc3c(C(=O)NCCN(C)C)cccc3cc12	TDP1 cell CPT 0.16µM, DT40 TDP1 no CPT 0.18µM, IL-1B inflam inh -97 (no result: TDP1 block)
O=C(CN1CCN(C(=O)c2cccc(S(=O)(=O)N3CCCC3)c2)CC1)Nc1cccc(F)c1	TDP1 cell CPT inconclusive
COc1ccc(N(C)S(=O)(=O)c2cccc(C(=O)OCC(=O)N3CC(C)CC(C)C3)c2)cc1 (stereo not given)	TDP1 cell CPT inconclusive, DT40 TDP1 no CPT 21µM
Cc1c(C(=O)NN)nn(-c2ccc(Cl)cc2)c(=O)c1C#N	none
Cc1cccc(-n2ncc3c(NC4CCCC4)ncnc32)c1	TDP1 cell CPT 21µM (no result: Six1-Eya2 inh, CtBP-E1A inh, IL-1B inflam inh)
Cc1cccc(N2C(N)=NC(N)=NC23CCCCC3)c1	TDP1 cell CPT 16µM, DT40 TDP1 no CPT 12µM
CC(C)OCCCNC(=O)CCC(=O)NNc1nc2ccccc2c2nc(-c3ccccc3)nn12	DT40 TDP1 no CPT inconclusive
Cc1ccc(NC(=O)N(Cc2ccco2)C(C)c2ccco2)cc1C (stereo not given)	TDP1 cell CPT inconclusive, DT40 TDP1 no CPT 23µM
C[C@@]12C(=O)OC(=O)[C@@]1(C)C1CCC2O1	none (no result: Six1-Eya2 inh, CtBP-E1A inh, IL-1B inflam inh)
O=C(NCc1ccc(F)cc1)c1cc(C2CCCCN2C(=O)c2ccccc2)on1 (stereo not given)	TDP1 cell CPT inconclusive, DT40 TDP1 no CPT inconclusive (no result: TDP1 block)
CC(C)C(=O)NC(c1ccc(Cl)cc1Cl)c1ccc2cccnc2c1O (stereo not given)	TDP1 cell CPT 6.5µM, DT40 TDP1 no CPT 5.2µM (no result: CtBP-E1A inh, TDP1 block)
Cc1cccc2sc(N(CCCN(C)C)C(=O)c3cc4ccccc4oc3=O)nc12	TDP1 cell CPT 23.1µM, DT40 TDP1 no CPT inconclusive
O=C(Nc1nc2ccccc2s1)c1cc(-c2ccccc2)nn1-c1ccccc1	TDP1 cell CPT inconclusive, DT40 TDP1 no CPT 10.3µM
CCN(CC)CCCN(Cc1cc2cc(OC)ccc2[nH]c1=O)C(=O)Nc1ccc(F)cc1	TDP1 cell CPT 16µM, DT40 TDP1 no CPT 21µM, IL-1B inflam inh -51
O=C(c1ccccc1)c1coc(-c2ccccc2)c1	TDP1 cell CPT inconclusive, DT40 TDP1 no CPT inconclusive (no result: TDP1 block)
Cc1ccc(Nc2c(-c3ccsc3)nc3c(C)cccn23)cc1	TDP1 cell CPT inconclusive, DT40 TDP1 no CPT inconclusive (no result: Six1-Eya2 inh, CtBP-E1A inh, IL-1B inflam inh)
CCn1cc(S(=O)(=O)CC(=O)Nc2cc(C)on2)c2ccccc21	DT40 TDP1 no CPT inconclusive
CCc1cc(-c2[nH]ncc2-c2ccc3c(c2)OCO3)c(O)cc1O	TDP1 cell CPT 18.4µM, DT40 TDP1 no CPT 11.2µM, IL-1B inflam inh -89.1
Cc1nn(C)c(C)c1/C=C(/C(=O)C(C)(C)C)n1cncn1	TDP1 cell CPT inconclusive, DT40 TDP1 no CPT 23.1µM, IL-1B inflam inh -57.0 (no result: TDP1 block)
COC(=O)Cn1c(Cc2ccccc2)nc2ccccc21	DT40 TDP1 no CPT inconclusive (no result: TDP1 block)
Cc1cccc(CN2CCC(C(=O)Nc3cccc(-c4cscn4)c3)CC2)n1	TDP1 cell CPT inconclusive, DT40 TDP1 no CPT 23µM (no result: CtBP-E1A inh)
O=P(CCCCCCCCCP(=O)(c1ccccc1)c1ccccc1)(c1ccccc1)c1ccccc1	TDP1 cell CPT 7.3µM, DT40 TDP1 no CPT 8.2µM, IL-1B inflam inh -104
CC[C@H](C)[C@H](NC(=O)[C@H](Cc1ccccc1)NC(=O)[C@H](CCC(=O)O)NC(=O)[C@H](CCCCN)NC(=O)[C@H](C)NC(=O)[C@H](C)NC(=O)[C@H](CCC(N)=O)NC(=O)CNC(=O)[C@H](CCC(=O)O)NC(=O)[C@H](CC(C)C)NC(=O)[C@H](Cc1ccc(O)cc1)NC(=O)[C@H](CO)NC(=O)[C@H](CO)NC(=O)[C@@H](NC(=O)[C@H](CC(=O)O)NC(=O)[C@H](CO)NC(=O)[C@@H](NC(=O)[C@H](Cc1ccccc1)NC(=O)[C@@H](NC(=O)CNC(=O)[C@H](CCC(=O)O)NC(=O)[C@H](C)NC(=O)[C@@H](N)Cc1cnc[nH]1)[C@@H](C)O)[C@@H](C)O)C(C)C)C(=O)N[C@@H](C)C(=O)N[C@@H](Cc1c[nH]c2ccccc12)C(=O)N[C@@H](CC(C)C)C(=O)N[C@H](C(=O)N[C@@H](CCCCN)C(N)=O)C(C)C	none (no result: Six1-Eya2 inh, CtBP-E1A inh, TDP1 cell CPT, DT40 TDP1 no CPT, IL-1B inflam inh)
Cc1cc(Cl)ccc1NC(=O)CN1C(=O)C(=O)c2ccccc21	TDP1 cell CPT 5.8µM, DT40 TDP1 no CPT 4.11µM (no result: Six1-Eya2 inh, CtBP-E1A inh, IL-1B inflam inh)
O=C(c1ccc(CS(=O)c2cccc(Cl)c2)o1)N1CCN(C2CCCCC2)CC1 (stereo not given)	none
OCC1(Cc2ccc(F)cc2)CCCN(CCCC(F)(F)F)C1 (stereo not given)	none (no result: TDP1 block)

Screening results as filed in PubChem BioAssay.
